Assay results taken from the supplement of paper PMC6411743.
± gives the standard deviation of the averaged measurements. About 6,200 targets were measured; listed, in parts, are those with the largest changes and a random draw of the rest.

Compound: Nc1ncnc2c1ncn2[C@@H]1O[C@H](COP(=O)(O)OP(=O)(O)NP(=O)(O)O)[C@@H](O)[C@H]1O [adenylyl imidodiphosphate]
Assay: NP40-soluble protein abundance relative to vehicle (solubility fold change) (ratio); higher = more soluble protein in presence of AMP-PNP
How it was run: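 Data come from three independent experiments in which Dounce-homogenised Jurkat crude lysate was treated at eight concentrations from 0.1 to 10 mM. Treatment ran 10 min at room temperature and then 3 min at 37 °C, after which 0.8% NP40 and benzonase were added for 60 min at 4 °C before ultracentrifugation. The supernatant underwent TMT labelling and LC-MS/MS, and vsn-normalised intensities were expressed as fold change against the detergent-processed vehicle in each replicate.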

UniProt Q15233, sequence (Q15233 whole entry): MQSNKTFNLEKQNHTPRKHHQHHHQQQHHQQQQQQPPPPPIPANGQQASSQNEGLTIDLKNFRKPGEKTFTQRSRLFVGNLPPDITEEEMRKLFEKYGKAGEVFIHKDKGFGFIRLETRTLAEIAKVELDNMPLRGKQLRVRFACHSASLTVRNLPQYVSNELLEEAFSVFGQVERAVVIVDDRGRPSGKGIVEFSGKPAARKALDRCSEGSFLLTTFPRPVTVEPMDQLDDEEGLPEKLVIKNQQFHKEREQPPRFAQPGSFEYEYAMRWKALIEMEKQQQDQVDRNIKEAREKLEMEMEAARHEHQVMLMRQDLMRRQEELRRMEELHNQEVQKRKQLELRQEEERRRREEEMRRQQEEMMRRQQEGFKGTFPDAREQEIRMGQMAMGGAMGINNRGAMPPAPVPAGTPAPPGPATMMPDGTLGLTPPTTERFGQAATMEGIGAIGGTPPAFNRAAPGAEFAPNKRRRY
UniProt Q9H5Z1, sequence (Q9H5Z1 whole entry, one chain of several): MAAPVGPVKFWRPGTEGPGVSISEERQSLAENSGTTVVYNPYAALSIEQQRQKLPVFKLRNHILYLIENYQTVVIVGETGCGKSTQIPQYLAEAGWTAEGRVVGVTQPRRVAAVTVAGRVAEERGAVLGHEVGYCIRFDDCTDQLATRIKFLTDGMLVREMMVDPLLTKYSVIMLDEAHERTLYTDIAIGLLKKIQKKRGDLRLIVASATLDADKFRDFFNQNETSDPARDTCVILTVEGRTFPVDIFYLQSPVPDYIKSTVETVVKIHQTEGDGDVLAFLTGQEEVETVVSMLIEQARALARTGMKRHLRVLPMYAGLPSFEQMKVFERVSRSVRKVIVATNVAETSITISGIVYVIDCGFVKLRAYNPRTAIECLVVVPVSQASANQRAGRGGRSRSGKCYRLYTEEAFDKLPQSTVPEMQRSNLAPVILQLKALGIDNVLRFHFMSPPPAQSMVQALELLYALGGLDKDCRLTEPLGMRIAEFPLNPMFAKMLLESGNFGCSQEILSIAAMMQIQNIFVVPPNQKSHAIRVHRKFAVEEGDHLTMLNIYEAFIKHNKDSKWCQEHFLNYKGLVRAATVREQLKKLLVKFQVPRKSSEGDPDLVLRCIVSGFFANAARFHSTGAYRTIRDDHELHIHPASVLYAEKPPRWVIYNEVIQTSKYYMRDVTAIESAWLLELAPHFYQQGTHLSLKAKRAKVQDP
UniProt Q15738, sequence (Q15738 whole entry): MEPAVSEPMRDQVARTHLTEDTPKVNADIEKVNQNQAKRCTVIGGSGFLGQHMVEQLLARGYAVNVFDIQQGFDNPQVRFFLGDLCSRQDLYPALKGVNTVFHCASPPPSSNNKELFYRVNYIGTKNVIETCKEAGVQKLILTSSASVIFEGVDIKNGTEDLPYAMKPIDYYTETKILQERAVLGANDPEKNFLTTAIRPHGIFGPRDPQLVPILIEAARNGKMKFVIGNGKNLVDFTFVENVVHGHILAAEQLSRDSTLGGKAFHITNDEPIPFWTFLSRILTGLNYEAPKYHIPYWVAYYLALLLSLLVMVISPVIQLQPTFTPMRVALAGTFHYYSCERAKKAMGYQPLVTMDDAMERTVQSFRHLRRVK
UniProt Q14181, sequence (Q14181 whole entry): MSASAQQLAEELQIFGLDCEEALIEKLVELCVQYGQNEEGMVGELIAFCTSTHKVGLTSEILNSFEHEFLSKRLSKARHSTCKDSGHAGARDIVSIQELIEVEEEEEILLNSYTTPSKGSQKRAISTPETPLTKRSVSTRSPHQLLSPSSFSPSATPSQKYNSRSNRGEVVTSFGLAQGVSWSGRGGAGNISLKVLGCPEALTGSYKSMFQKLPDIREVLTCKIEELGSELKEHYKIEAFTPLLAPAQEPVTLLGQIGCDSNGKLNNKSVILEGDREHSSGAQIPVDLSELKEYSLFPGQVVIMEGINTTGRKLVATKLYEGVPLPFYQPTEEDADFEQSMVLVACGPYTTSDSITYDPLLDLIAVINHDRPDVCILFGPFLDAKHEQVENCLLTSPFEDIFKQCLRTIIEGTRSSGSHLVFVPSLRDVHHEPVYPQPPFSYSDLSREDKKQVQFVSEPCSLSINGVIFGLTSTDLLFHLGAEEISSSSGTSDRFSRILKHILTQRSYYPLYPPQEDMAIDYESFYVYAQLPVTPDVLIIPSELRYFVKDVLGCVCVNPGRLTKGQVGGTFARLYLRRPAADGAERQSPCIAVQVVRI
UniProt Q5RKV6, sequence (Q5RKV6 whole entry): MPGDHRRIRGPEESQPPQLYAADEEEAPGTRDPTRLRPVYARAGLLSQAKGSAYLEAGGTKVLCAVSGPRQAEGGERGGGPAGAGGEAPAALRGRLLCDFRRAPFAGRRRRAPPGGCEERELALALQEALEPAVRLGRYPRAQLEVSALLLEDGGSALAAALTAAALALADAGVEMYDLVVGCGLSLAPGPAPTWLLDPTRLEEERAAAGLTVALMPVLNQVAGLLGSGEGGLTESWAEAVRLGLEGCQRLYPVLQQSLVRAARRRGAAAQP
UniProt Q13825, sequence (Q13825 whole entry): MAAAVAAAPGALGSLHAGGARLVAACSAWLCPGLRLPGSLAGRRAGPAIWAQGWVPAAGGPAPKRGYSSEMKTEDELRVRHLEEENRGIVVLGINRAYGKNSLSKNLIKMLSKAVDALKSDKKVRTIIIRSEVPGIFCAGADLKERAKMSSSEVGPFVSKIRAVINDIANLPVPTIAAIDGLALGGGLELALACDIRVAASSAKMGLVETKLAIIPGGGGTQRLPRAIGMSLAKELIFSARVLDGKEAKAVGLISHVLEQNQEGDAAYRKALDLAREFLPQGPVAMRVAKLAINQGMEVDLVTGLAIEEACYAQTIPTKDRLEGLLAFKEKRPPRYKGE
UniProt Q8IXQ5, sequence (Q8IXQ5 whole entry): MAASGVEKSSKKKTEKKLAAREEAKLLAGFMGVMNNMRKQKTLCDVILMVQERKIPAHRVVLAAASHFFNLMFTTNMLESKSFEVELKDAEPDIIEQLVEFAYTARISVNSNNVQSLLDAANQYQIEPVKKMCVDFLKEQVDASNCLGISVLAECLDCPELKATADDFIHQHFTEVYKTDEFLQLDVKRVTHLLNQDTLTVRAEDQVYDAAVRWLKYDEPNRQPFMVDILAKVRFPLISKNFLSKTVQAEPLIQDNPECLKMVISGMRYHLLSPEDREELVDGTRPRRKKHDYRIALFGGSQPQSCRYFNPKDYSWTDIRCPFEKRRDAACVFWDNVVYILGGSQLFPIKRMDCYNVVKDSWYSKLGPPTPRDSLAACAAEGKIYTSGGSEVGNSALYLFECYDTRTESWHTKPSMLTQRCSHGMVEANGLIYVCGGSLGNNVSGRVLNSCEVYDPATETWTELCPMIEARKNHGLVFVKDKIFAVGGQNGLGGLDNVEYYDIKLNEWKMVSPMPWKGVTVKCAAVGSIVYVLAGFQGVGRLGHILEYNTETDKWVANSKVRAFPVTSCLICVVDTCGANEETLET
UniProt Q15084, sequence (Q15084 whole entry): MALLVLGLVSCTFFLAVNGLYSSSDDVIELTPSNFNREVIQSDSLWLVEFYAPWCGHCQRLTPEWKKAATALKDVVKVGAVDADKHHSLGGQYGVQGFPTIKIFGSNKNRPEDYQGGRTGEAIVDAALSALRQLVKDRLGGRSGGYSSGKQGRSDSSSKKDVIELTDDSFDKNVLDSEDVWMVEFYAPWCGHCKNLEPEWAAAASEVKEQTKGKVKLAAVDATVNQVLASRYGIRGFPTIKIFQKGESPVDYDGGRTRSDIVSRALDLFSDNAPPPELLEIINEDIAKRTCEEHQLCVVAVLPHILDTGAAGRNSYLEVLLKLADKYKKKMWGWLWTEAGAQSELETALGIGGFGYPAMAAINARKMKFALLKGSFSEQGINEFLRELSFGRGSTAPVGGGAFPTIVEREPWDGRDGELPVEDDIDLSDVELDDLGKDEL
UniProt Q658Y4, sequence (Q658Y4 whole entry): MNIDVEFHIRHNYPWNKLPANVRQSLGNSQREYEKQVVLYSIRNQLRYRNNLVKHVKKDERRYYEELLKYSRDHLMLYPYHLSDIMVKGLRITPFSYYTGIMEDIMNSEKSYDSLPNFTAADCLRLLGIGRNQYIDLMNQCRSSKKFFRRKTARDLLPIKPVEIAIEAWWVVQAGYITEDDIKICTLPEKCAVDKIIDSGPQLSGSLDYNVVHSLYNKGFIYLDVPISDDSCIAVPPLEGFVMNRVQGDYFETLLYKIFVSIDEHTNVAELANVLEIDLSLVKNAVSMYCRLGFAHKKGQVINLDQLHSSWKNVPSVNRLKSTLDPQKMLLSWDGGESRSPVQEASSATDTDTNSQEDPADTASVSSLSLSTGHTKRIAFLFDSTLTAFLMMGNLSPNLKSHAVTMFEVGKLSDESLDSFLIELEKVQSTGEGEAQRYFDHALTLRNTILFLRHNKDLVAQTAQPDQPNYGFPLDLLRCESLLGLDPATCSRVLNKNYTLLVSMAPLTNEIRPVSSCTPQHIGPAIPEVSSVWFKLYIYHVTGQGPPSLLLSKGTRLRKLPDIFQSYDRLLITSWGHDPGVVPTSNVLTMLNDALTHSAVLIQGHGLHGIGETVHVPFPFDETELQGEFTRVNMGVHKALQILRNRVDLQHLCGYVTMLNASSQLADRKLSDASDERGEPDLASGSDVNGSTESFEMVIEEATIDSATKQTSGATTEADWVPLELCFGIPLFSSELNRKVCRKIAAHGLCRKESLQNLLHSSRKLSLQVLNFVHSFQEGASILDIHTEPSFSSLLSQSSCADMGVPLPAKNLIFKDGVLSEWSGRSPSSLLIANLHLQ
UniProt Q92979, sequence (Q92979 whole entry, looked up): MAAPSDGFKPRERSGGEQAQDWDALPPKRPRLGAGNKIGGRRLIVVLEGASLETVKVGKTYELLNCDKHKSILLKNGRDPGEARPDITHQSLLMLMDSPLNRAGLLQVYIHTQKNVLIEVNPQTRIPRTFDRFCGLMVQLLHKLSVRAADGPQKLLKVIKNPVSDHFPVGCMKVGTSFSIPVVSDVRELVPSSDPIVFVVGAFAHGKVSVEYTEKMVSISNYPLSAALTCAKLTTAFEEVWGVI

Target	NP40-soluble protein abundance (concentration: 1mM)	NP40-soluble protein abundance (concentration: 2mM)	NP40-soluble protein abundance (concentration: 4mM)	NP40-soluble protein abundance (concentration: 6mM)	NP40-soluble protein abundance (concentration: 8mM)	NP40-soluble protein abundance (concentration: 10mM)
Q5THR1|Q9H5Z1|Q9H5Z1-2|F2Z2Z2 (UniProt Q9H5Z1)	1.02 ± 0.061	0.96808 ± 0.00094	1.01 ± 0.011	0.987 ± 0.024	0.991 ± 0.022	0.997 ± 0.023
PMVK (UniProt Q15126)	0.948 ± 0.0098	0.931 ± 0.018	0.973 ± 0.045	1.04 ± 0.07	1.04 ± 0.061	1.02 ± 0.052
NSDHL (UniProt Q15738)	0.968 ± 0.04	0.892 ± 0.058	0.93 ± 0.022	0.953 ± 0.045	0.964 ± 0.036	0.923 ± 0.028
UniProt Q5EBL8|Q5EBL8-2	1 ± 0.011	1.02 ± 0.023	0.9905 ± 0.0052	1 ± 0.025	1.02 ± 0.03	1.017 ± 0.0054
TMED4 (UniProt Q7Z7H5)	1.017 ± 0.0076	0.973 ± 0.026	0.99 ± 0.032	1.02 ± 0.036	1.02 ± 0.025	1 ± 0.038
UniProt Q15056-2|Q15056	0.999 ± 0.037	1.03 ± 0.035	0.945 ± 0.14	0.94 ± 0.081	0.929 ± 0.087	0.884 ± 0.21
UniProt Q8WZA9	1.03 ± 0.023	1.08 ± 0.07	1.04 ± 0.059	0.988 ± 0.028	0.981 ± 0.021	0.989 ± 0.067
UniProt Q15084|Q15084-2|Q15084-3|Q15084-4|Q15084-5	0.949 ± 0.019	0.989 ± 0.021	0.9386 ± 0.0066	0.951 ± 0.032	0.92 ± 0.022	0.94 ± 0.047
FAM91A1 (UniProt Q658Y4)	0.958 ± 0.033	0.915 ± 0.068	0.961 ± 0.031	0.99 ± 0.041	1.01 ± 0.034	0.975 ± 0.054
ARFGAP1 (UniProt Q8N6T3)	1.02 ± 0.021	1.02 ± 0.023	1.02 ± 0.016	1.02 ± 0.023	0.993 ± 0.018	1.01 ± 0.038
POLA2 (UniProt Q14181)	0.994 ± 0.014	0.974 ± 0.028	1 ± 0.044	1.04 ± 0.03	1.02 ± 0.021	1.03 ± 0.025
USP34 (UniProt Q70CQ2)	0.958 ± 0.032	0.925 ± 0.044	0.955 ± 0.026	0.885 ± 0.021	0.877 ± 0.033	0.873 ± 0.014
UniProt Q5T011|Q5T011-5	0.882 ± 0.14	0.91 ± 0.071	0.912 ± 0.076	0.864 ± 0.16	0.809 ± 0.045	0.803 ± 0.056
HP1BP3 (UniProt Q5SSJ5)	0.963 ± 0.042	1.06 ± 0.063	1.03 ± 0.065	1.16 ± 0.017	1.18 ± 0.069	1.39 ± 0.15
UniProt Q14444|Q14444-2	1.12 ± 0.041	1.22 ± 0.17	1.16 ± 0.064	1.19 ± 0.13	1.19 ± 0.094	1.25 ± 0.08
UniProt Q8IXQ5|Q8IXQ5-2|Q8IXQ5-5	0.984 ± 0.042	0.979 ± 0.018	0.974 ± 0.029	0.9744 ± 0.0094	0.983 ± 0.044	0.9769 ± 0.0044
EMG1 (UniProt Q92979)	1.01 ± 0.03	1 ± 0.014	1.12 ± 0.087	1.19 ± 0.071	1.24 ± 0.096	1.26 ± 0.1
UniProt Q13825|Q13825-2	0.995 ± 0.028	1.02 ± 0.025	1.04 ± 0.044	1.03 ± 0.015	1.04 ± 0.057	1.06 ± 0.025
MDC1 (UniProt Q14676)	1.13 ± 0.032	1.31 ± 0.086	1.49 ± 0.12	1.86 ± 0.28	2.04 ± 0.41	2.34 ± 0.53
UniProt Q16630-2|Q16630	1.067 ± 0.004	1.12 ± 0.043	1.149 ± 0.0081	1.22 ± 0.025	1.3 ± 0.017	1.51 ± 0.045
UniProt Q5M775|Q5M775-2|Q5M775-3|Q5M775-4|Q5M775-5	0.945 ± 0.062	0.89 ± 0.032	0.95 ± 0.05	1.04 ± 0.032	1.01 ± 0.031	0.992 ± 0.059
UniProt Q8TB61|Q8TB61-2|Q8TB61-3	0.968 ± 0.041	0.969 ± 0.045	0.965 ± 0.045	0.953 ± 0.034	0.951 ± 0.042	0.989 ± 0.019
EXOSC6 (UniProt Q5RKV6)	1.04 ± 0.032	1.03 ± 0.041	1.08 ± 0.018	1.12 ± 0.036	1.14 ± 0.052	1.14 ± 0.074
UniProt Q7L5N7|A0A087X0A3|Q7L5N7-2	0.987 ± 0.031	0.966 ± 0.051	0.979 ± 0.037	0.99 ± 0.035	0.985 ± 0.028	1.01 ± 0.036
UniProt Q86W42|Q86W42-2	1.17 ± 0.087	1.25 ± 0.065	1.36 ± 0.11	1.49 ± 0.1	1.65 ± 0.18	1.67 ± 0.27
PLA2G15 (UniProt Q8NCC3)	0.991 ± 0.013	0.975 ± 0.013	1.02 ± 0.03	0.986 ± 0.029	0.9922 ± 0.0084	0.979 ± 0.021
UniProt Q92793|Q92793-2	1.05 ± 0.037	1.05 ± 0.028	1.01 ± 0.035	1.01 ± 0.04	1.02 ± 0.015	1.05 ± 0.02
CBLL1 (UniProt Q75N03)	1 ± 0.01	1.04 ± 0.022	1.03 ± 0.045	0.995 ± 0.015	0.976 ± 0.014	0.985 ± 0.016
UniProt Q16698-2|Q16698	1.06 ± 0.085	1.11 ± 0.058	1.19 ± 0.08	1.21 ± 0.014	1.26 ± 0.041	1.25 ± 0.02
NONO (UniProt Q15233)	1.09 ± 0.048	1.17 ± 0.064	1.22 ± 0.056	1.39 ± 0.12	1.45 ± 0.15	1.56 ± 0.18
